Test results: PubChem BioAssay (Tox21)
Inconclusive results are not listed. Calls of active or inactive are those of the source. Calls follow the shape of the full dose curve.

Assay: p53 small molecule agonists, cell-based qHTS assay: qHTS cell viability counter screen (AID 1963581); also: nearly all actives have a fitted effect of over 45% in size
Settings: p53RE-bla HCT-116 viability, ATP luminescence, 16 h; series mostly up to 66 µM; activity change, negative = cytotoxicity: at the top concentration
From the text: National Center for Advancing Translational Sciences [NCATS]
Division of Preclinical Innovation [DPI]
U.S. Environmental Protection Agency [EPA]
National Institutes of Environmental Health Sciences [NIEHS]
National Toxicology Program [NTP]
U.S. Food and Drug Administration [FDA]
p53, a tumor suppressor protein, is activated following cellular insult, including DNA damage and other cellular stresses. The activation of p53 regulates cell fate by inducing DNA repair, cell cycle arrest, apoptosis, or cellular senescence. The activation of p53, therefore, is a good indicator of DNA damage and other cellular stresses. The CellSensor p53RE-bla HCT-116 cell line (Invitrogen) contains a stably integrated beta-lactamase reporter gene under control of the p53 response elements. The activation of the reporter gene under culture conditions can be detected by fluorescence intensity. This cell line was used to screen the Tox21 compound library in a 1536-well plate format and to identify agonists that activate the p53 signaling pathway. The cytotoxicity of the Tox21 compound library against the p53 RE-bla HCT-116 cell line was tested in parallel by measuring the intra cellular ATP content in the same wells.
Tox21 Assay Protocol Summary:
The p53RE-bla cells were dispensed at 4,000 cells/5 ul/well in 1536-well black wall/clear bottom plates using a Multidrop dispenser. After the assay plates were incubated at a 37 C/5% CO2 incubator for 5 hours, 23 nL of compounds dissolved in DMSO, positive controls or DMSO only was transferred to the assay plate by a pin tool. The plates were incubated at 37 C for 16 hours. After 1 uL of LiveBLAzerTM B/G FRET substrate was added using a Flying Reagent Dispenser, the plates were incubated at room temperature for 2 hours, and fluorescence intensity was measured by an Envision plate reader. For cell viability readout that measures cytotoxicity, 4 ul/well of CellTiter-Glo reagent was added into the assay plates using a Flying Reagent Dispenser. After 30 min incubation at room temperature, the luminescence intensity in the plates was measured using a ViewLux plate reader.
% is scaled to controls: 0 for no effect and ±100 for the full control effect.

Structure (SMILES) | activity change, negative = cytotoxicity | Potency
OCc1ccccc1O | -0.783% [at 30.3 µM] (inactive) | 
CC1(C)Oc2ccc(C#N)cc2[C@@H](N2CCCC2=O)[C@@H]1O | 9.04% [at 30.3 µM] (inactive) | 
CC(C)(C)OCC1CO1 (stereo not given) | 1.61% (inactive) | 
O=C(O)c1ccc(OCCN2CCCCC2)cc1 | -7.54% [at 30.3 µM] (inactive) | 
C(/C=C/C=C/Nc1ccccc1)=Nc1ccccc1 | 0.418% (inactive) | 
CCCCCCCCCC/C=C/C#N | -13% (inactive) | 
C/C=C/C(=O)C1=C(C)C=CCC1(C)C | -0.681% (inactive) | 
C/C=C/c1ccc(OC)c(OC)c1 | 15.9% (inactive) | 
Cc1cccc(Cl)c1 | -3.04% (inactive) | 
N#CC1(O)CCCCC1 | -7.65% (inactive) | 
NC/C=C/C(=O)O | -20.9% [at 30.3 µM] (inactive) | 
CC(=O)c1ccccc1O | 11.2% (inactive) | 
Cc1ccc(C(=O)c2cc(O)c(O)c([N+](=O)[O-])c2)cc1 |  | inactive
O=C1CCCCCCCCCCCCCCCO1 | -4.52% (inactive) | 
CN1N=C(C(N)=O)CCC1=O | 11.8% [at 30.3 µM] (inactive) | 
CC1(C)[C@H](C(=O)OCc2cccc(Oc3ccccc3)c2)[C@@H]1C=C(Cl)Cl | 2.71% (inactive) | 
ON=C1CCCCC1 |  | inactive
CC(C)(c1ccccc1)c1ccc(Nc2ccc(C(C)(C)c3ccccc3)cc2)cc1 |  | inactive
Nc1nc(N)nc(-c2ccccc2)n1 |  | inactive
CCOCOCC | -20.2% (inactive) | 

Structure (SMILES) | activity change, negative = cytotoxicity | Potency
CCOC(=O)CC(C(C)=O)C(C)=O | -3.81% (inactive) | 
C[C@@H]1O[C@@H](OC[C@H]2O[C@@H](Oc3c(-c4ccc(O)c(O)c4)oc4cc(O)cc(O)c4c3=O)[C@H](O)[C@@H](O)[C@@H]2O)[C@H](O)[C@H](O)[C@H]1O |  | inactive
O=C(O)C(=O)Nc1cccc(-c2nn[nH]n2)c1 | -0.841% [at 30.3 µM] (inactive) | 
c1coc(CNc2ncnc3nc[nH]c23)c1 | 9.14% (inactive) | 
Nc1ccc([N+](=O)[O-])c(C(F)(F)F)c1 | 5.73% [at 30.3 µM] (inactive) | 
CCN(C=O)CC | 6.76% (inactive) | 
CCOc1ncc(F)c(=O)[nH]1 | -9.01% [at 30.3 µM] (inactive) | 
Cn1sccc1=O |  | inactive
COc1cc(Cl)ccc1Cl | 2.39% (inactive) | 
Clc1ccccc1-c1nc(-c2ccncc2)no1 | -10% [at 30.3 µM] (inactive) | 
C=CCc1cc(OC)c(O)c(C(=O)NCCO)c1 | -2.79% [at 30.3 µM] (inactive) | 
CC(=O)CC(=O)Nc1ccccc1 |  | inactive
OC[C@H]1O[C@@H](O[C@H]2[C@H](O)[C@@H](O)[C@H](O)O[C@@H]2CO)[C@H](O)[C@@H](O)[C@H]1O | 22.8% (inactive) | 
CC[C@@H]1C[C@H](N(Cc2cc(C(F)(F)F)cc(C(F)(F)F)c2)C(C)=O)c2cc(C(F)(F)F)ccc2N1C(=O)OC(C)C | 2.66% (inactive) | 
CCCCCCCCCCCCCCC(=O)NC(CO)CCCCCCCCCCCCCC (stereo not given) | 3.96% (inactive) | 
C=CCCC | 5.17% (inactive) | 
CCCCCCCC(=O)N(C)C | 13% (inactive) | 
C=C[Si](OC(=C)C)(OC(=C)C)OC(=C)C | 22.1% (inactive) | 
CC1=CC[C@@H](C(C)(C)O)CC1 | 0.695% (inactive) | 
O=[N+]([O-])c1ccccc1Nc1ccccc1 | -20.3% (inactive) | 
